Sampled rows, rich in hits. Any-hit rate of the full collection: about 0.74%.
FEN1 inh – inhibitors of human flap endonuclease 1. P39748. Recombinant FEN1 flap cleavage, fluorescence, 15 min. Potency, µM (doses to about 114 µM), for the others: at the top dose activity change, negative = inhibition, actives largely listed as inhibitors. actives 0.35% (n = 390,000). AID 588795; also: nearly all actives have a fitted effect of over 65% in size
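Steps: FEN1 (10 nM) dispensed; compound added by pin tool; 15 min at room temperature; substrate added to 50 nM final; reads at 0 min and 15 min; data normalized and fitted (four-parameter Hill).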
RECQ1 helicase – blocks DNA unwinding by human RECQ1 | P46063 | RECQ1 DNA unwinding, red fluorescence kinetic read | Potency, µM (series often up to 57.3 µM), for the others: at the highest dose activity, negative = inhibition, actives largely listed as inhibitors | actives 0.54% (n = 240,000) | AID 2549;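 also: plate controls were vehicle for no effect and no enzyme for full effect; nearly all actives have a fitted effect of over 30% in size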
Target sequence (P46063 whole entry, looked up): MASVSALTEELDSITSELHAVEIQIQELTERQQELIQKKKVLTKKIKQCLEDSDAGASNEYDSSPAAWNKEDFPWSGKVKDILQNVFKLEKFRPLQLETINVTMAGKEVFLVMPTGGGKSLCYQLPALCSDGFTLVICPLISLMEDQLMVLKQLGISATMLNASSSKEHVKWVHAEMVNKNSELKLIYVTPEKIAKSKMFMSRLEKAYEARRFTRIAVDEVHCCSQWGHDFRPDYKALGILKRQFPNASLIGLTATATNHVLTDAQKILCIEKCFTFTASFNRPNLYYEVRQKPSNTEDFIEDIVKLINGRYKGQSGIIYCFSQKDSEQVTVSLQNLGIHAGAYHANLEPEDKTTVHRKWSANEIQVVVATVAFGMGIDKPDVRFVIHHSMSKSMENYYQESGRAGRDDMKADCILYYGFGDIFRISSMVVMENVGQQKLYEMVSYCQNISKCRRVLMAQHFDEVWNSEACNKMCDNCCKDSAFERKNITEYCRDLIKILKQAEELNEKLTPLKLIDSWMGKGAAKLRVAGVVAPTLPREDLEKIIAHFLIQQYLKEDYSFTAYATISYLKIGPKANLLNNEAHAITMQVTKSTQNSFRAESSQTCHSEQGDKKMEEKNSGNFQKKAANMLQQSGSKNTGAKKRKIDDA
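RECQ1T1 50 nM; forked duplex (20 bp + 30-nt ss tails) 200 nM, ATP 2 mM final; pH 8.0, 2 mM MgCl2, 2.5 ug/ml poly(dI-dC); 15 min compound preincubation; discontinuous kinetic read over 2 h at RT.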
BLM helicase inh – blocks DNA unwinding by human BLM helicase | Potency, µM (top dose mostly 56.1 µM), for the others: at the highest dose activity change, negative = inhibition, usual class: inhibitors | recombinant BLM DNA unwinding, fluorescence dequenching | actives 0.2% (n = 350,000) | AID 2528 | P54132;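 also: plate controls were vehicle for no effect and no enzyme for full effect; nearly all actives have a fitted effect of over 35% in size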
APE1 inh – APE1 (human) endonuclease inhibition; recombinant APE1, TAMRA/BHQ-2 abasic DNA cleavage fluorescence; Potency, µM (series often up to 65.8 µM), for inactives: at the highest dose activity change, negative = inhibition, actives largely listed as inhibitors; actives 0.35% (n = 350,000);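 also: plate controls were vehicle for no effect and reference inhibitor for full effect; nearly all actives have a fitted effect of over 55% in size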
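0.75 nM APE1 + cpd, 15 min RT; start w/ 50 nM TAMRA/BHQ-2 THF-abasic dsDNA; kinetic fluor 525/598 nm ×3 reads @60 s; Δ(read3−read1); normalized to DMSO and NSC13755 control wells.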
PGK inhibitor – T. brucei PGK inhibition; P07378; PGK/GAPDH coupled, Kinase-Glo luminescence, 60 min; Potency, µM (highest dose often 57.5 µM), without a hit: at the highest dose activity change, negative = inhibition, actives largely listed as inhibitors; actives 0.043% (n = 380,000); AID 602233; also: nearly all actives have a fitted effect of over 60% in size
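Recombinant glycosomal PGK reaction used 1,3-bisphosphoglycerate generated in-well by GAPDH (100nM final) in 100mM TEA pH 7.6, 5mM MgCl2, 0.01% Tween-20. After 60 minutes at room temperature, ATP was read by Kinase-Glo Plus luminescence end-point.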
* = called active by the depositor; i = inactive; ? = inconclusive; . = not tested or not shown; ! = repeats disagree; [ ] = dose if it differs, or a comment. Calls follow the shape of the dose curve; as a rule, active = well fitted curve in the direction sought with a large enough effect; inconclusive = small, poorly fitted or top-dose-only effect, or another doubt; inactive = no such curve, though single readings can be large; an effect the other way counts as inactive or inconclusive. Unless noted, % is scaled to controls: 0 for no effect and ±100 for the full control effect; potency is read from the fitted curve at half-maximal effect.

SMILES | FEN1 inh | RECQ1 helicase | BLM helicase inh | APE1 inh | PGK inhibitor
CN(CCO)c1nc(N)c(C#N)c(CC#N)c1C#N | 2% | -11% | -9% | 0% | -1%
C=C(C)C(=O)Nc1cccc(C2=NOC3(C2)C[C@@H](C(N)=O)N(C(=O)c2cc([N+](=O)[O-])cc([N+](=O)[O-])c2C)C3)c1 (stereo not given in full) | 1% | i | -4% | -4% | 11µM*
COc1ccc(C2Nc3ccc(Br)cc3C(c3ccccc3)N2CC(=O)O)cc1 (stereo not given) | -5% | 7% | -1% | 6% | -1%
C#CCOCCOCCOCCNc1nc(N2CCN(C(=O)CCCCCCCCCCNC(=O)[C@H](CCCCN)n3cc(CCO)nn3)CC2)nc(N2CCN(C(=O)CCCCCCCCCCNC(=O)[C@H](CCCCN)n3cc(CCO)nn3)CC2)n1 | 79µM* | . | . | -41% | 13%
COc1cccc2c(SCC(=O)N/N=C/c3ccccc3)cc(C)nc12 | 15% | -6% | -2% | -3% | 0%
CC(N=Cc1cc([N+](=O)[O-])ccc1O)c1ccccc1 (stereo not given) | -6% | -1% | 1% | 3% | -2%
Cn1cc(/C=C/c2cc[n+](C)cc2)c2cc(Cl)ccc21 | 50µM* | . | 69% | -31% | -2%
O=c1c(C(c2ccccc2)c2c(O)sc3ccccc3c2=O)c(O)sc2ccccc12 | 5% | 32µM* | ? | -9% | -7%
CC(N)(Cc1ccc(O)c(O)c1)C(=O)O (stereo not given) | . | 3.2µM* | ? | 1.1µM* | .
COc1cccc(/C=N/NC(=O)c2cc3cc([N+](=O)[O-])ccc3s2)c1O | 50µM* | -20% | 16µM* | 2µM* | ?
Cc1n[nH]c(=S)n(NC(=O)CC(=O)Nn2c(=S)[nH]nc(C)c2=O)c1=O | 15% | i | 1% | -1% | -9%
COc1cc2c(NC3CCN(C)CC3)nc(N3CCCN(C)CC3)nc2cc1OCCN(C)C | 25µM* | . | . | . | .
COc1ccc(CCNC(=O)CCCCn2c(=O)c3ccccc3n(Cc3ccc(F)cc3Cl)c2=O)cc1OC | 1% | . | -6% | . | -9%
COc1cccc(/C=N/Nc2ncnc3c2[nH]c2ccc(C)cc23)c1OC | -21% | -8% | 14µM* | 2% | -5%
O=[N+]([O-])c1cc(/C=N/n2c(-c3cccnc3)n[nH]c2=S)ccc1Cl | 56µM* | 2% | -15% | 0% | -13%
CCN(CC)c1ccc(C=Nc2ccc(C)cc2C)c(O)c1 | -5% | i | -2% | -1% | -2%
N[C@@H](Cc1cc(I)c(Oc2ccc(O)c(I)c2)c(I)c1)C(=O)O | ? | -3% | 25µM*! | -4% | ?
CCCNc1nc(Nc2ccc(C)c(Cl)c2)c2cnn(C)c2n1 | -16% | . | -3% | -5% | -2%
CSc1nc(SCCO)c2sc3nc(-c4ccco4)c4c(c3c2n1)CC(C)(C)OC4 | -1% | 13µM* | 13µM* | ? | -2%
O=C(O)c1ccc(Cl)c2c1C1C=CCC1C(c1ccccn1)N2 (stereo not given) | . | -9% | 2% | 25µM* | .
O=C(C[C@@H]1C/C=C\C[C@H](Cc2ccc(F)cc2)C(=O)OCCNC1=O)NCCO | 21% | . | . | 4% | 6%
C#CCOCCOCCOCCNc1nc(N2CCN(C(=O)CCCCCCCCCCNC(=O)Cn3cc(C[C@@H](C)O)nn3)CC2)nc(N2CCN(C(=O)CCCCCCCCCCNC(=O)[C@H](CCCCN)n3cc(C[C@@H](C)CC)nn3)CC2)n1 | 50µM* | . | . | 17% | -8%
CCOc1ccc(NC(=O)CSc2nc3ccsc3c(=O)n2CCCCC(=O)O)cc1 | . | . | . | . | -6%
O=C(CSc1nc2ccccc2c(=O)[nH]1)c1ccc(O)cc1O | 12% | -18% | 3% | -2% | -6%
C#CCOCCOCCOCCNc1nc(N2CCOCC2)nc(N2CCN(C(=O)CCCCCCCCCCNC(=O)[C@@H](CCSC)n3cc(CCO)nn3)CC2)n1 | 9% | . | . | -1% | 6%
SMILES | FEN1 inh | RECQ1 helicase | BLM helicase inh | APE1 inh | PGK inhibitor
C=C(C)C(=O)Nc1cccc(C2=NOC3(C2)C[C@@H](C(N)=O)N(C(=O)C2(C)CC2)C3)c1 (stereo not given in full) | ? | 10µM* | 4% | ? | ?
COCc1cc(=O)[nH]c(Nc2nc(C)c3ccccc3n2)n1 | 50µM* | -1% | -8% | 5% | -4%
O=C(Cn1cc[n+](CC(=O)c2ccc(Cl)cc2Cl)c1)c1ccc(Cl)cc1Cl | 28% | -6% | 3% | 4% | -9%
COc1ccc(Cn2c3nc4ccccc4nc3c3c(=O)n(Cc4ccco4)cnc32)cc1 | . | 28µM* | -29% | ? | .
CCOc1ccc(S(=O)(=O)NCCSCc2ccco2)cc1 | -11% | -10% | -8% | 6% | -3%
O=C(COC(=O)c1ccc([N+](=O)[O-])o1)c1ccccc1 | -14% | -10% | 7% | -2% | 4%
COc1cc2c(NC3CCN(C)CC3)nc(N3CCCN(C)CC3)nc2cc1OCCCCN | 10µM* | . | . | . | .
CCCCCCCCCc1nc(N)n[nH]1 | -2% | -2% | -1% | -8% | 0%
COC(=O)c1c(NC(=O)COC(=O)[C@@H](NS(=O)(=O)c2cccc(Cl)c2)C(C)C)sc2c1CCC2 | 1% | i | -6% | -10% | 3%
Cc1c(Cl)cccc1N1CC(C)(C)C1=O | 3% | 18µM* | 0% | -4% | -4%
COc1cccc2c1C(=O)c1c(O)c3c(c(O)c1C2=O)C[C@](O)(C(=O)CO)C[C@@H]3O[C@H]1C[C@H](N)[C@@H](O)[C@H](C)O1 | . | . | 5% | . | .
Cc1c(Br)c(O)c(Br)c(O)c1/C=N/n1c(-c2ccccc2)n[nH]c1=S | 35µM* | . | -2% | 44% | -22%
O=C(NCCCN1CCOCC1)C(=O)N/N=C/c1c(Cl)cccc1Cl | 6% | i | -1% | -5% | 2%
COc1cc2c[n+](C)c3c4ccccc4ccc3c2cc1OC | 6.3µM* | . | . | . | 0%
CCCCC(=O)OCC(=O)[C@]1(O)Cc2c(O)c3c(c(O)c2[C@H](OC2CC(NC(=O)C(F)(F)F)C(O)C(C)O2)C1)C(=O)c1c(OC)cccc1C3=O (stereo not given in full) | . | . | -18% | . | .
CC(=O)N(/C=C1\SC(=S)N(c2ccccc2)C1=O)c1ccccc1 | 0% | 32µM* | -7% | -10% | 4%
CCO[C@H]1OC(C(=O)N2CCN(Cc3ccc4c(c3)OCO4)CC2)=C[C@@H](c2cn(C(C)=O)c3ccccc23)[C@@H]1CCCO | -33% | 35µM* | -4% | 10% | -7%
Cc1nc(SCC(=O)N2CCCCC2)c2c(C)c(C)sc2n1 | -6% | . | 0% | 3% | -8%
O=C(c1cc(Br)ccc1Cl)N1CCN(c2ccc(N3CCOCC3)nn2)CC1 | -2% | . | . | 14% | -4%
CN1/C(=C\C=O)C(C)(C)c2ccccc21 | -3% | -7% | 4% | -3% | i
COc1cc2c(NC3CCN(C)CC3)nc(N3CCCN(C)CC3)nc2cc1OCCOCCN1CCCC1 | 20µM* | . | . | . | .
CCOc1ccc(/C=C2/SC(=S)N(CCC(=O)Nc3ccc(C(=O)O)cc3)C2=O)cc1 | -33% | . | -27% | 7.5µM* | ?
CC(=O)Nc1cccc(OCC(O)Cn2cnc3ccccc32)c1 (stereo not given) | -3% | -11% | 5% | 17% | -1%
COc1cc2nc(Cl)nc(NC3CCN(Cc4ccccc4)CC3)c2cc1OC | -10% | . | . | . | .
CCc1ccccc1-n1c(-c2ccncc2)n[nH]c1=S | -8% | 4% | 5% | 32µM* | -3%

High-throughput results as filed in PubChem BioAssay.
